Only some compounds are listed: those with a hit (about 0.96% of all), similar ones and a draw of the others.
TRHR enhancer-1: allosterically enhances the human TRH receptor | TRHR cells, fluo-8 calcium fluorescence, EC20 TRH enhancement | P34981 | actives 0.66% (n = 360,000) | enhancement, % at 2 µM | AID 493056; in the data active = enhancement above about 30%; note: 0% is about no effect
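Enhancer read-out: after compound pinning and an initial kinetic agonist-mode read, an EC20 of TRH (10 nM final) was injected and fluo-8 calcium signal (Ex 480/Em 530) followed at 1 s/cycle for 100 cycles in TRHR-expressing cells.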
TRPV1 ag: agonists of human vanilloid receptor 1 (TRPV1) | actives 0.19% (n = 320,000) | Q8NER1 | AID 540275 | TRPV1-expressing cells, Fluo-8 calcium influx, agonist mode | activation, % at 8.33 µM; in the data active = activation above about 80%; inconclusive = between about 30% and that limit; note: 0% is about no effect
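TRPV1-expressing cells were cultured overnight at 35.5C and loaded with Fluo-8 calcium dye for 40 to 90 min at room temperature. After a 10 s baseline, compound was added and calcium influx was read kinetically for 3 min (ex 480/em 520 nm).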
TRHR agonist-1: agonists of human TRH receptor | P34981 | TRHR cells, calcium flux fluo-8, FDSS agonist mode | activation, % at 2 µM | actives 0.18% (n = 360,000) | AID 493084; in the data active = activation above about 30%; note: 0% is about no effect
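Fluo-8-loaded TRHR cells; 10 s baseline, compound added, kinetic Ca2+ fluorescence read 1/s, agonist mode.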
TRPML1 ag: activates the human TRPML1 channel | Q9GZU1 | TRPML1-expressing cells, Ca2+ dye fluorescence, FDSS | activation, % (concentration not given with the values) | actives 0.12% (n = 410,000); in the data active = activation above about 50%; inconclusive = mostly about 30% to 49%; note: 0% is about no effect
Target sequence (Q9GZU1 whole entry, looked up): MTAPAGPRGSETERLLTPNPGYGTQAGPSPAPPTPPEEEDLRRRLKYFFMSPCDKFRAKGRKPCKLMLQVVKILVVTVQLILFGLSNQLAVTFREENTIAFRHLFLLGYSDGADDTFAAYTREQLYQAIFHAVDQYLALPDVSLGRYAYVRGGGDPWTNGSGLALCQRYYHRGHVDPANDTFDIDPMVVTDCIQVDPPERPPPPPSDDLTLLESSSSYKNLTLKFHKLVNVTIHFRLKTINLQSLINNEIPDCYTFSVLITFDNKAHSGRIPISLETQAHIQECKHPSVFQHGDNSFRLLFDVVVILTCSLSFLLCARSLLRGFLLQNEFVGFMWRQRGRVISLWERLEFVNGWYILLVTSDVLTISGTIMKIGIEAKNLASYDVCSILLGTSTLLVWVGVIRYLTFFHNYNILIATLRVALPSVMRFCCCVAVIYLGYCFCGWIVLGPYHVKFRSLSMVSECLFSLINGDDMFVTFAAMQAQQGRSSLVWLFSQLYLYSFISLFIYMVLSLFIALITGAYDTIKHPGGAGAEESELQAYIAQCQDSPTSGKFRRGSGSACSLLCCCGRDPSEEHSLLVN
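Cells: TRPML1-DL, 1X Tet inducer, ~16 h at 37 degrees C/5% CO2. Dye: ABD Ca8 no-wash + quencher, 45-90 min RT. Read: 10 s baseline, compound add, 110 s agonist phase; 54-4 EC80 (4uM final), 110 s antagonist phase.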
TRPV1 potentiator: potentiators of human vanilloid receptor 1 (TRPV1); Q8NER1; TRPV1-expressing cells, Fluo-8 calcium influx, capsaicin EC20 potentiation; potentiation, % at 8.33 µM; actives 0.02% (n = 320,000); AID 540277; in the data active = potentiation above about 80%; inconclusive = between about 30% and that limit; note: 0% is about no effect
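Fluo-8 calcium influx in TRPV1-expressing cells, kinetic read (ex 480/em 520 nm). Compound added and read 3 min for agonist activity, followed by capsaicin at EC20 final and 2 min further read for enhancement.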
TRPML1 inh: inhibitors of human TRPML1 channel; Q9GZU1; TRPML1-inducible cells, Ca2+ dye fluorescence, FDSS; active compounds read low; inhibition of EC80 agonist-evoked calcium signal; activity change, negative = inhibition, % (concentration not given with the values); actives 0.02% (n = 390,000); in the data active = activity change below about -50%; inconclusive = between about -30% and that limit;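 note: stimulus is agonist 54-4 at its EC80 concentration; % is set by controls: 0 for no effect and ±100 for the full control effect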
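Tet-induced TRPML1-DL cells loaded with Ca8 no-wash calcium dye were read kinetically on FDSS. Compound addition was followed by EC80 agonist 54-4 (4 uM final); inhibition was read over 110 s.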
TRHR enhancer-2: human TRH receptor allosteric enhancement confirmation. shares compounds with TRHR enhancer-1. TRH receptor cell assay, enhancer confirmation qHTS. activity change, negative = inhibition, % at 46.1 µM. 970 tested, under 10 active. AID 493076;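 note: compound effect scored on response to added TRH at EC20 of 10 nM; 0% is about no effect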
TRHR agonist-2: human TRH receptor agonism confirmation | shares compounds with TRHR enhancer-1 | TRHR-expressing cells, agonist activation read-out | Potency, µM (doses to about 46.1 µM), without a hit: at the highest dose activation, hits mostly activators | actives 8% (n = 970) | AID 493078; note: potency is the fitted concentration of half-maximal effect; 0% is about no effect; nearly all actives have a fitted effect of over 75% in size
The depositor's hits bear a star; ? = inconclusive; · = no result shown. Unless noted, calls come from the whole dose curve; as a rule, active = well fitted curve in the direction sought with a large enough effect; inconclusive = small, poorly fitted or top-dose-only effect, or another doubt; inactive = no such curve, though single readings can be large; an effect the other way counts as inactive or inconclusive.

SMILES | TRHR enhancer-1 | TRPV1 ag | TRHR agonist-1 | TRPML1 ag | TRPV1 potentiator | TRPML1 inh | TRHR enhancer-2 | TRHR agonist-2
COC(=O)c1cc(S(=O)(=O)N2CCN(c3cccc(C)c3C)CC2)c[nH]1 | 48* | 25 | 0 | 2 | -10 | 46 | -7 | -1%
COc1cccc(/C=N/NC(=O)c2c(C)nc3ccc(Br)cn23)c1O | 2 | -2 | 35* | 13 | 6 | 32 | 0 | ?
CCn1ccnc1[C@@H]1C[C@H]2CN(Cc3ccccc3OC)C(=O)[C@]23CCCN13 | 46* | 1 | 0 | 1 | -1 | 18 | -7 | 0%
O=[N+]([O-])/C=C\c1ccc(N2CCCC2)c(F)c1 | -11 | 22 | 73* | ? | -3 | -7 | -13 | ?
O=[S+]([O-])(c1ccc2nsnc2c1)N1CCN([S+](=O)([O-])c2c(F)cccc2F)CC1 | -1 | · | 1 | · | · | · | · | ·
Cc1cc(NC(=O)CN2C(=O)/C(=C/c3cccc(Br)c3)SC2=S)no1 | 47* | 0 | 1 | 0 | 4 | 46 | 7 | 2%
Cn1c(-c2cccc(F)c2)nc2c1c(=O)[nH]c(=O)n2Cc1ccccc1 | 49* | 4 | 0 | 0 | -2 | 0 | -3 | -1%
Cc1ccc(O)c(C(=O)c2cc(C#N)c3nc4ccccc4n3c2)c1 | 1 | 17 | 42* | 8 | 0 | -1 | -2 | ?
CCc1ccccc1N(CC(=O)N/N=C/c1ccc(OC(=O)OC)c(OC)c1)S(C)(=O)=O | -4 | 0 | 43* | -1 | -4 | 5 | 4 | 1%
CC1(C)OC(=O)C(=CNc2ncccn2)C(=O)O1 | 5 | -2 | 1 | 1 | -2 | -10 | · | ·
COc1nc(N)nc(CC(=O)C2CC2)n1 | 62* | 0 | 0 | 0 | -2 | -10 | -2 | -1%
O=S(=O)(c1ccccc1C(F)(F)F)N1CCN(c2nc(-c3ccccc3)nc3ccccc23)CC1 | · | · | · | 0 | · | · | · | ·
COc1ccc(C2C(C(C)=O)=C(C)N=c3s/c(=C/c4ccc5c(c4)OCO5)c(=O)n32)cc1 (stereo not given) | -8 | 1 | 38* | · | 5 | · | 8 | ?
Cc1ccccc1N=C1Nc2ccc(Cl)cc2N[C@]12C[C@H]1CCCC(=O)N3CC[C@@H](C2)[C@@H]13 | · | · | · | -1 | · | · | · | ·
Cc1ccc(NCc2ccc(O)c3ncccc23)cc1C | -3 | -5 | 0 | -1 | 12 | 8 | · | ·
CCn1cnc2scc(-c3ccc(OC)cc3)c2c1=O | 21 | 0 | 0 | 0 | 7 | -11 | · | ·
COc1cc(OC)c(NC(=O)CCNC(=O)Cn2cnc3ccccc3c2=O)cc1Cl | 28 | 6 | -1 | -1 | -12 | 4 | · | ·
CN1CCN(NC(=O)NC2CCCCC2)CC1 | 41* | 0 | 1 | 0 | 10 | 1 | 8 | 4%
O=C(c1ccco1)N1CCN(/C=C2\Nc3ccccc3C(=O)N2c2ccc(F)cc2)CC1 | · | · | · | 0 | · | · | · | ·
CCN1C(=O)c2cccc3c(S(=O)(=O)Nc4ccccc4OC)ccc1c23 | 18 | 1 | 56* | -1 | 3 | 2 | -6 | ?
O=C(CN1N=C(c2ccc(Cl)cc2)CCC1=O)NCCc1ccc(Cl)cc1 | -1 | · | 0 | 0 | · | -19 | · | ·
Cc1cc(C)n(CCc2nc3c4ccccc4n(CC#N)c(=O)n3n2)n1 | 15 | -8 | 0 | -1 | 10 | 7 | · | ·
O=C(Nc1ccc(CN2CCOCC2)cc1)c1ccc(F)cc1 | 56* | 3 | -1 | 0 | -5 | 30 | 8 | -1%
CCOc1ccc(NC(=O)c2cn(-c3ccc(OCC)cc3)c(=O)c3cc(OC)c(OC)cc23)cc1 | -1 | 3 | 1 | 3 | 9 | -15 | · | ·
CS(=O)(=O)Nc1ccc(C(=O)Nc2ccc3c(c2)OCO3)cc1 | 46* | ? | 0 | 2 | -3 | 2 | -5 | 0%
SMILES | TRHR enhancer-1 | TRPV1 ag | TRHR agonist-1 | TRPML1 ag | TRPV1 potentiator | TRPML1 inh | TRHR enhancer-2 | TRHR agonist-2
COc1cc(/C=C(\C#N)c2[nH]nc(N)c2C#N)cc(OC)c1O | 20 | 13 | 62* | 5 | -18 | -5 | 9 | ?
COc1cccc(NC(=O)CCN2CCOCC2)c1 | 62* | -2 | 0 | 0 | 8 | -6 | -3 | 7%
Cc1ccc(SCc2[nH]nc3c2C2(C(=O)Nc4ccc(F)cc42)C(C#N)=C(N)O3)cc1 (stereo not given) | 3 | -3 | 0 | -1 | 13 | -11 | · | ·
CC(C)[C@H](NC(=O)N1CC(=O)Nc2ccccc21)C(=O)N[C@@H](C(=O)O)c1ccccc1 | -3 | 1 | 0 | 0 | 17 | -11 | · | ·
O=CC(=O)c1ccc(F)cc1 | · | · | · | -1 | · | · | · | ·
O=C(CCN1C(=O)C2CCCCC2C1=O)N1CCN(S(=O)(=O)c2ccccc2)CC1 (stereo not given) | 41* | 0 | 0 | 1 | -2 | -20 | 4 | -1%
O=C(CSc1nc(-c2ccccc2)c(-c2ccccc2)o1)Nc1nncs1 | 1 | 4 | -1 | 1 | 21 | -2 | · | ·
C=CCn1c(SCC(=O)NCc2ccco2)nnc1-c1cccc(N(C)C)c1 | · | · | · | -1 | · | · | · | ·
Cc1nc(C(=O)O)nn1-c1ccc([N+](=O)[O-])cc1 | -3 | 2 | 0 | 1 | -3 | -6 | · | ·
CC(C)(C)OC(=O)Cc1nnc(C(C(=O)OCc2ccccc2)c2ccccc2)s1 (stereo not given) | -2 | · | 1 | · | · | · | · | ·
Cn1cnc([N+](=O)[O-])c1S(=O)(=O)Oc1cccc2ccccc12 | · | · | · | 1 | · | 3 | · | ·
CCOc1ccc(NC(=O)Nc2nc3ccc(S(C)(=O)=O)cc3s2)cc1 | 58* | -2 | 1 | -1 | -10 | -6 | -1 | -1%
O=[S+]([O-])(c1ccc2c(c1)OCCO2)N1CCN([S+](=O)([O-])c2c(F)cc(F)cc2Br)CC1 | -1 | · | -2 | · | · | · | · | ·
COC(=O)c1ccc(NC(=O)COc2ccccc2C(=O)Nc2ccccc2)cc1 | · | · | · | -1 | · | · | · | ·
Nc1ccc(/C=C/C(=O)c2cccs2)cc1 | -15 | 26 | 52* | 22 | -38 | -4 | ? | 21µM*
O=C(NCCc1nc2ccccc2n1CCCOc1ccccc1Cl)C1CCCCC1 | · | · | · | 2 | · | · | · | ·
CC(=N/O)/C(C)=N\NC(=O)c1ccccn1 | 60* | 2 | 0 | 0 | 26 | 0 | 1 | 0%
COc1cc(C2C(C#N)=C(N)Oc3cc(N(C)C)ccc32)cc2c1OCO2 (stereo not given) | 2 | ? | 45* | 1 | 3 | -13 | 3 | ?
Cc1ccccc1NC(=O)Nc1ccc(C(F)(F)F)cc1 | -4 | ? | 0 | 2 | -3 | -9 | · | ·
COc1ccccc1NC(=O)C(C)N(C)CCOc1ccccc1 (stereo not given) | 19 | 1 | -1 | 6 | 0 | 5 | · | ·
O=C(c1cnn2c1NC(=C1CC1)C=C2C(F)F)N1CCc2ccccc21 | · | · | · | -1 | · | · | · | ·
Clc1ccc(Cn2cc3c(n2)-c2cc4ccccc4n2C3)cc1 | · | · | · | -1 | · | · | · | ·
